# Screening data: PubChem, The Scripps Research Institute Molecular Screening Center
# In the library only some 2.8% were active in any assay of this set; here they are far more common.
# SMARCA2 activ – SMARCA2 function activation, primary screen | MG213 cells, MMTV-luciferase reporter, dexamethasone, overnight | 1% of 370,000 active | activation, % at 9.1 µM | AID 652017; in the data active = activation above about 7.8%;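 note: 0% = vehicle wells and 100% = reference activator wells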
# MsrA inh – inhibitors of bovine MsrA; purified bovine MsrA, absorbance read-out; inhibition, % at 15.5 µM; 0.75% of 360,000 active; in the data active = inhibition above about 4.5%;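 note: 0% = vehicle wells with enzyme and 100% = reference inhibitor wells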
# KLK7 zymogen act – activates the human kallikrein-7 zymogen | purified proKLK7, EDANS-DABCYL substrate fluorescence; 100% is mature enzyme control, 0% vehicle | activation, % at 7 µM | 0.9% of 370,000 active | AID 652039;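 active = activation above the mean of all tested compounds plus 3 SD, computed per campaign excluding outliers beyond control limits, cut at about 13% in these data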
# Target sequence (P49862 whole entry, looked up): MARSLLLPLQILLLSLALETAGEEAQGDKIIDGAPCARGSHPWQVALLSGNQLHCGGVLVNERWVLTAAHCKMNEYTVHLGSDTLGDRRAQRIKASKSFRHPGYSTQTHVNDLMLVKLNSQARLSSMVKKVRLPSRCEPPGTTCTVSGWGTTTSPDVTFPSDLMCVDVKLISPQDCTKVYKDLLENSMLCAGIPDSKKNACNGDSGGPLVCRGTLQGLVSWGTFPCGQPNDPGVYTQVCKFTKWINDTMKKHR
# MsrA act – activators of bovine methionine sulfoxide reductase A; purified bovine MsrA, absorbance read-out; activation, % at 10.6 µM; 0.3% of 360,000 active; AID 602163; in the data active = activation above about 7.5%;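 note: 0% = vehicle and 100% = reference activator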
# MsrA act confirm – bovine methionine sulfoxide reductase A activation confirmed; activation, % at 10.6 µM; 12% of 1,000 active; shares compounds with MsrA act; purified bovine MsrA, absorbance read-out; in the data active = activation above about 4%;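 note: enzyme coupled to thioredoxin and thioredoxin reductase with NADPH; 0% = vehicle wells and 100% = reference activator wells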
# Active calls of the source: *; / = no result given; ! = not active in a repeat.
SMILES,SMARCA2 activ,MsrA inh,KLK7 zymogen act,MsrA act,others
COc1cccc(-c2cccc3c2NC(=O)C3(C)Cc2ccccc2F)c1 (configuration not stated),-2.5,2.0,0.1,-5.0,
CCOC(=O)[C@H]1[C@H]2COc3ccc(OC)cc3[C@@H]2N2C(=O)CN(Cc3ccc(C)cc3)C(=O)[C@@]12C,0.7,0.2,0.1,14.0*,MsrA act confirm=0.2
CC(=O)NC1CCCCN(Cc2ccc(Cl)cc2)C1=O (configuration not stated),-6.1,/,-0.4,/,
CCCCCCCCC1CC(C(=O)Nc2ccccc2)C(=O)O1 (configuration not stated),-3.6,1.1,-0.3,-8.2,
CCCCNC(=O)C[C@H]1C[C@@]2(C(=O)OC)C(=C[C@H](C3CCCC3)O[C@@H]2C)N(Cc2ccco2)C1=O,7.8*,/,0.6,/,
CCCCCOc1ccc(Cn2ccnc2)cc1[N+](=O)[O-],1.4,0.8,0.4,-3.8,
COc1cccc2cc(-c3cc(=O)oc4ccc(OCC(C)=O)cc34)oc12,1.4,9.5*,-1.4,-4.3,
NC(=S)NN=C1CSSC1,/,/,/,14.5*,MsrA act confirm=23.4*
CCN(CCCNC(=O)CCn1c(=S)[nH]c2cc3c(cc2c1=O)OCO3)c1cccc(C)c1,-1.3,0.3,0.1,8.1*,MsrA act confirm=-1.7
Cc1cccc(C(O)c2ncc(-c3ccccc3F)[nH]2)c1C (configuration not stated),-3.1,0.3,0.4,-5.0,
CCOC(=O)c1sc(=S)n(-c2ccccc2)c1SC,-3.3,3.2,-0.5,9.2*,MsrA act confirm=-5.5
O=C(NC1CCCCN(Cc2cccc(Cl)c2)C1=O)c1ccc(COc2ccccc2)cc1 (configuration not stated),-6.7,/,0.7,/,
S=c1[nH]ccc2ccccc12,-3.5,0.8,0.4,9.8*,MsrA act confirm=2.2
Cc1ccc(NC(=O)CSCC(=O)N(C)Cc2ccc(Cl)c(Cl)c2)cc1,-4.3,-0.6,-0.1,-2.8,
Cc1ccc(S(=O)(=O)N2C[C@@H]3CCCC[C@@H]3[C@@H](C)[C@H]2c2cn(Cc3ccccc3)c3ncccc23)cc1,-4.4,-0.1,-0.2,-10.8,
Cc1cc(=O)n(C)c2ccccc12,0.5,0.1,0.2,-1.9,
COc1cccc(CNC(=O)[C@H]2CCCN2C(=O)[C@H]2CCCN2C(=O)c2ccc(C)cc2)c1,-5.4,0.9,0.0,/,
COc1cc2[nH]c(C)c(-c3ccccc3)c(=O)c2cc1Cl,-1.0,2.6,0.1,-10.6,
CCN1CCN(Cc2ccc(NC(=O)c3ccc(C)c(NC(=O)C[C@@H]4NC(=O)[C@H](Cc5ccccc5)NC4=O)c3)cc2C(F)(F)F)CC1,-1.3,0.7,0.3,7.7*!,MsrA act confirm=-3.2
COc1cc2c(cc1OC)C(C(=O)O)C(c1ccc3c(c1)OCO3)N(C)C2=O (configuration not stated),1.9,0.3,0.0,/,
O=C(NC(Cc1c[nH]c2ccccc12)C(=O)O)c1cccc(S(=O)(=O)N2CCCCC2)c1 (configuration not stated),-1.5,-0.1,-0.3,-6.5,
Cc1ccc2nc(NC(=S)NC(=O)c3cccs3)sc2c1,5.6,0.2,0.2,-4.7,
CC(C)(C)c1cc(NC(=O)Nc2ccccc2)no1,7.0,-0.6,-0.1,8.2*,
O=C(Nc1ccc(-c2csc(-c3ccccc3)n2)cc1)c1ccccc1Cl,-2.7,1.8,-1.3,-5.2,
CC1CCCC(NC(=O)COC(=O)c2ccc([N+](=O)[O-])s2)C1C (configuration not stated),-1.9,1.9,0.3,20.9*,MsrA act confirm=5.4*
SMILES,SMARCA2 activ,MsrA inh,KLK7 zymogen act,MsrA act,others
Cc1ccc(-c2cc(C(F)(F)F)c(C#N)c(=O)[nH]2)cc1,-5.0,1.4,8.1,-1.7,
CCC1CCCCN1C(=S)NN=C(C)c1ccccn1 (configuration not stated),-7.6,1.1,0.7,/,
C[C@H](CO)N1C[C@H](C)[C@@H](CN(C)C(=O)Cc2cccnc2)Oc2ncc(C#CCc3ccccc3)cc2C1=O,-4.0,-0.4,0.5,/,
NC(Cc1ccc(Cl)cc1)c1csc(Nc2ccc(C(=O)NCCCO)cn2)n1 (configuration not stated),-2.2,-1.6,0.2,-1.0,
CCCC(=O)OCC(=O)Nc1cc([N+](=O)[O-])ccc1OC,-2.3,4.6*,-0.4,-8.7,
Cc1cccn2c(=O)c3cc(C(=O)NCc4ccco4)c(=N)n(C4CCCC4)c3nc12,-1.1,0.8,-115.3,0.8,
O=C(N/N=C/c1ccco1)c1ccncc1,-1.0,2.7,-0.2,-1.7,
CC(C)c1ccc(Nc2n[nH]c(=S)s2)cc1,-3.4,0.8,-0.8,8.6*,MsrA act confirm=0.1
CC(NC(=S)Nc1c(Br)cccc1OC(F)F)C(C)(C)C (configuration not stated),0.0,-0.5,-0.3,9.0*,MsrA act confirm=-0.3
Fc1ccc(-c2nc3ccc(Br)cn3c2Cc2cccc(Cl)c2)cc1,2.6,-0.4,-3.7,8.2*,MsrA act confirm=-1.9
CCOc1ccc(C(=O)NC2CCN(C(=O)NCc3ccccc3)CC2)cc1,3.4,0.0,0.2,9.6*,MsrA act confirm=-0.7
CC(C)CCN1CCC(CN2C(=O)C(=O)NC[C@@H]2CC(C)C)CC1,-0.7,0.6,0.1,11.6*,MsrA act confirm=1.1
COc1ccc(-c2c(C)nn3c(N4CCN(Cc5ccccc5)CC4)cc(C)nc23)cc1OC,-2.4,-0.4,-0.8,8.3*,MsrA act confirm=0.1
C=CCn1c(SCc2ccc(C#N)cc2)nnc1-c1ccco1,-3.9,/,0.3,/,
Cc1ccc(Cn2c(=N)c(C(=O)NCCN3CCOCC3)cc3c(=O)n4ccccc4nc32)cc1,0.2,0.3,0.8,-3.0,
C[C@H](CO)N1C[C@H](C)[C@@H](CN(C)S(=O)(=O)c2ccccc2F)Oc2ncc(C#Cc3cccnc3)cc2C1=O,-1.4,0.6,-0.1,-1.5,
O=C(NCCc1ccc(Cl)cc1)C(=O)Nc1cc2c3c(c1)CC(=O)N3CCC2,-0.7,0.1,0.2,16.7*,MsrA act confirm=-1.9
CC1CN(C(=O)c2cc3ccccc3cc2O)CC(C)O1 (configuration not stated),-2.6,0.5,-18.9,-0.9,
CCCN1C(=O)c2ccccc2NC1c1ccc(Br)cc1 (configuration not stated),-3.3,1.0,12.3,-13.4,
COc1ccc(Cn2nnnc2C(c2cccs2)N2CCOCC2)cc1 (configuration not stated),0.3,0.0,0.4,7.8*,MsrA act confirm=-1.0
O=C(Nc1ccccc1Oc1ccccc1)c1ccccc1F,9.5*,-0.1,0.0,-6.7,
O=C(Nc1ccccc1)c1ccccc1OCc1ccc(F)cc1,-1.3,1.2,0.5,-2.1,
O=C(CN1CCc2onc(-c3ccc(-n4cc(C5=CCCCC5)nn4)cc3)c2C1=O)N1CCOCC1,-3.0,/,0.6,/,
Cc1ccc(C(=O)Nc2cccc(C(=O)N3CCOCC3)c2)cc1Cl,-0.4,-0.6,0.1,20.6*,MsrA act confirm=-3.3
CC(=O)c1cccc(OCC(=O)N(Cc2ccco2)c2c(N)n(Cc3ccccc3)c(=O)[nH]c2=O)c1,-3.6,2.5,-0.3,-1.1,
COc1ccc(C2=C/C(=C\c3ccc(OC(C)=O)cc3)C(=O)O2)cc1,-1.3,1.1,-0.4,-3.2,
COC(=O)[C@H](Cc1ccccc1)N1Cc2ccccc2Oc2cc(Br)ccc2S1(=O)=O,-3.4,0.7,0.4,/,
COc1ccc(CSCC(=O)Nc2ccc(S(=O)(=O)N3CCCCCC3)cc2)cc1,1.3,0.1,0.4,8.8*,MsrA act confirm=-0.9
